In all, about 350,000 compounds went through this assay and about 1,300 (0.37%) were called active. This excerpt belongs to a sample that is enriched for actives. Values without a mark were called inactive.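 The calls were made as follows: active = mean added fluorescence quench of at least 8% versus neutral control, with both replicates also reaching 8%; inconclusive = only one of the mean or replicate conditions met; inactive = mean below 8% and not both replicates reaching 8%.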

This experiment in a line: F508del CFTR correction, initial screen, CFBE line, single point (AID 720511).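 Also: cells transiently co-express mutant CFTR-F508del with the halide-sensitive YFP; corrector assay measuring rescue of mutant channel to the surface after 24 h compound exposure.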 Particulars: CFBE cells, YFP halide quenching, at 7.58 µM, hits give high values, % fluorescence drop versus neutral controls, stimulated with forskolin plus potentiator P3.
As for `Cc1ccc(S(=O)(=O)Nc2ccc3c(c2)C(=O)N([C@@H](C)CO)C[C@@H](C)[C@H](CN(C)Cc2ccncc2)O3)cc1`, the activity (quench increase) is -0.494%.

Regarding `C[C@@H]1CCCCO[C@H](CN(C)Cc2ccc(Cl)c(Cl)c2)[C@@H](C)CN([C@@H](C)CO)C(=O)c2cc(NC(=O)Nc3ccccc3)ccc2O1`, the activity (quench increase) is 0.025%.

Turning to `Cc1ccc(C(=O)OCC(=O)NCc2cc(C)c(O)c(C)c2)cc1S(=O)(=O)N1CCCCC1`, the activity (quench increase) was 9.62% (active).

On to `Cc1ccc(C(=O)OCC(=O)N2CC(C)CC(C)C2)cc1S(=O)(=O)N1CCCCC1` (stereo not drawn), for which the activity (quench increase) was 0.347%.

For the compound `COc1ccc(CNC(=O)COC(=O)c2ccc(C)c(S(=O)(=O)N3CCOCC3)c2)cc1OC`, the activity (quench increase) was -3.23%.

In the case of `Cc1cc(Nc2ccc(Br)cc2)nc2ccccc12`, the activity (quench increase) is 10.3% (active).

As to `Cc1cc(C)c(C#N)c(Nc2cccc(Br)c2)n1`, the activity (quench increase) was -5.44%.

On to `C[C@H]1CN([C@@H](C)CO)C(=O)c2ccccc2-c2ccccc2CO[C@@H]1CN(C)C(=O)CCN(C)C`, for which the activity (quench increase) was -0.09%.

Regarding `O=C(Nc1ccc(F)cc1)N[C@H]1CC[C@H](CCn2cc(C3(O)CCCC3)nn2)O[C@@H]1CO`, the activity (quench increase) was 0.048%.

Turning to `O=C(NNC(=O)C(O)c1ccccc1)NC1CCCCC1` (stereo not drawn), the activity (quench increase) was -1.37%.

For `CC(C)c1cc(C(=O)NC2CCCCCC2)c2ccccc2n1`, the activity (quench increase) was 0.503%.

On to `Cc1nc(/N=C(\N)NC(=O)NC2CCCCC2)nc2ccccc12`, for which the activity (quench increase) was 12.3% (active).

Turning to `CNC[C@H]1OCCCC[C@@H](C)Oc2ccc(NC(=O)Cc3ccccc3)cc2C(=O)N([C@H](C)CO)C[C@@H]1C`, the activity (quench increase) was -0.325%.

In the case of `CCCNC(=O)N(C)C[C@@H]1Oc2ncc(-c3cccc(C#N)c3)cc2C(=O)N([C@@H](C)CO)C[C@@H]1C`, the activity (quench increase) was 0.957%.

With `O=C(c1cnccn1)N1CC[C@@H]2[C@H](CO)Nc3ccc(-c4cccc(F)c4)cc3[C@@H]21`, the activity (quench increase) is 2.08%.

As to `CCNC(=O)C1CCCN(C(=O)c2ccc(OC)cc2OC)CC1` (stereo not drawn), the activity (quench increase) is -1.31%.

For `CCNC(=O)C1CCCN(C(=O)c2cc(F)ccc2C)CC1` (stereo not drawn), the activity (quench increase) was 10% (active).

For the compound `CCOC(=O)C1CCCN(C(=O)c2ccc(C)c(F)c2)CC1` (stereo not drawn), the activity (quench increase) was 0.23%.

Regarding `CCCNC(=O)N1[C@H](CO)[C@@H]2c3ccccc3N(C(=O)C3CCOCC3)C[C@@H]21`, the activity (quench increase) is 2.24%.

On to `COc1ccc(NC(=O)N(C)C[C@@H]2OCCCC[C@@H](C)Oc3ccc(NS(=O)(=O)c4cn(C)cn4)cc3C(=O)N([C@@H](C)CO)C[C@H]2C)cc1`, for which the activity (quench increase) is 0.433%.

For the compound `CC(C)(C)c1cc(C(=O)NN)n(Cc2ccc(Cl)cc2Cl)n1`, the activity (quench increase) is 8.63% (active).

On to `Cn1cc(C(=O)c2ccc(Cl)cc2Cl)cc1C(=O)NN`, for which the activity (quench increase) is -2.38%.

On to `CC(C)(C)NC(=O)NC(=O)COC(=O)Cc1ccc(Cl)cc1Cl`, for which the activity (quench increase) is 1.27%.

The values above are taken from PubChem BioAssay AID720511 (Broad Institute, 2013).
